Screens from PubChem BioAssay.
ELG1 DNA repair = qHTS screen for small molecules that inhibit ELG1-dependent DNA repair in human embryonic kidney (HEK293T) cells expressing luciferase-tagged ELG1; HEK293T ELG1-luciferase reporter, luminescence, 16 h; DNA damage induced by 5-fluorouridine; hit rate 2.3% among 330,000; Potency, µM (titrated, usually from 46.1 µM), for inactives: top-dose activity change, negative = inhibition, most hits filed as inhibitors; note: potency is the fitted concentration of half-maximal effect; nearly all actives have a fitted effect of over 55% in size
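Overnight (16 hr) co-exposure of 2,000 cells/well to 5-fluorouridine and compound at 37 °C preceded detection. Luciferase was quantified via ONE-Glo luminescence; loss of signal denotes inhibition.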
TDP1 cell noCPT = qHTS for Inhibitors of human tyrosyl-DNA phosphodiesterase 1 (TDP1): qHTS in cells in absence of CPT; DT40 Tdp1-/- hTDP1 cells, no CPT, ATP luminescence, 48 h; hit rate 15% among 420,000; Potency, µM (titrated, usually from 46.2 µM), without a hit: at the highest dose activity change, negative = growth inhibition, usual class: inhibitors; AID 686978, 2013; note: potency is the fitted concentration of half-maximal effect; nearly all actives have a fitted effect of over 55% in size
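Growth kinetics read by CellTiter-Glo luminescence after ≥48 hr at 37 °C. Cells: DT40 Tdp1-/- stably carrying human TDP1, 400 per well, compound exposure in the absence of CPT (DMSO vehicle).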
Giardia kill = Small Molecules that selectively kill Giardia lamblia: qHTS; Giardia lamblia trophozoite viability; activity change, % at 7.66 µM, hits read low; hit rate 0.15% among 340,000; AID 540267, 2011; in the data active = activity change below about -80%; inconclusive = between about -30% and that limit;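 note: parasites exposed to compound for two days anaerobically before the ATP read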
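ATP-content bioluminescence gauges trophozoite survival. Cells (100/well) receive compound and incubate anaerobically for 48 hrs at 37 deg C; detection reagent follows for 15-30 min at room temperature.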
TDP1 cell CPT = qHTS for Inhibitors of human tyrosyl-DNA phosphodiesterase 1 (TDP1): qHTS in cells in presence of CPT; hit rate 12% among 420,000; Potency, µM (series often up to 46.2 µM), for inactives: at the highest dose activity change, negative = growth inhibition, usual class: inhibitors; chicken DT40 Tdp1-/-;hTDP1 cells + 20 nM CPT, ATP luminescence, 48 h; note: potency is the fitted concentration of half-maximal effect; nearly all actives have a fitted effect of over 55% in size
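Chicken DT40 Tdp1-/- cells complemented with human TDP1, 400 cells/well, exposed to compounds plus 20 nM camptothecin for at least 48 h at 37 C; viability read as ATP content by CellTiter-Glo luminescence.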
TDP1 inh = qHTS Assay for Inhibitors of Tyrosyl-DNA Phosphodiesterase (TDP1); Tyrosyl-DNA phosphodiesterase 1 (Homo sapiens), Q9NUW8; recombinant TDP1, AlphaScreen DNA substrate cleavage; Potency, µM (doses to about 130 µM), for inactives: at the highest dose activity change, negative = inhibition, usual class: inhibitors; hit rate 0.28% among 350,000; note: potency is the fitted concentration of half-maximal effect; nearly all actives have a fitted effect of over 40% in size
Target sequence (Q9NUW8 whole entry, looked up): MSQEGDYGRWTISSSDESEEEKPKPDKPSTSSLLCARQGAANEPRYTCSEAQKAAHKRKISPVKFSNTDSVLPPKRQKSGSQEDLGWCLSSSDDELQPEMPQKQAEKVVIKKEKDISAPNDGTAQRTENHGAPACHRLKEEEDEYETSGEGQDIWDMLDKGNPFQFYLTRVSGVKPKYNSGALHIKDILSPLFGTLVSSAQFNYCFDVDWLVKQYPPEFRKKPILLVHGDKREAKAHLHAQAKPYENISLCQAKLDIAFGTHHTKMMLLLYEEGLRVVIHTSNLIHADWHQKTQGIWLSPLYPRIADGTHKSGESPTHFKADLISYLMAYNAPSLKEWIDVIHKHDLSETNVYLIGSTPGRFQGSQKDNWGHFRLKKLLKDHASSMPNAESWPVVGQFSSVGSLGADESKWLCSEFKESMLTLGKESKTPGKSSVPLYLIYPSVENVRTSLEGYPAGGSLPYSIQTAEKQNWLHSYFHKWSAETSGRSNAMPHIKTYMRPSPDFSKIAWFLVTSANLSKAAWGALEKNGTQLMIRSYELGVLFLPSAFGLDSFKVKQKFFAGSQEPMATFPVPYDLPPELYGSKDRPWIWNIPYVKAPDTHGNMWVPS
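AlphaScreen read-out: signal falls as enzyme removes the 3' tyrosine-FITC from a 5'-biotinylated DNA oligo (15 nM, 5 min, RT). Enzyme was E. coli-made recombinant Tdp1 at 1 nM, exposed to compound for 15 min beforehand; beads 10 ug/ml, 10 min.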
IL1B secr inh = qHTS for Inhibitors of Inflammasome Signaling: IL-1-beta AlphaLISA Primary Screen. AID 743279, 2014. THP-1 LPS/ATP IL-1B secretion, AlphaLISA, 16 h; active compounds read low. activity change, % at 57.5 µM. hit rate 4.7% among 360,000; in the data active = activity change below about -50%; inconclusive = mostly about -30% to -49%
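Secreted IL-1B measured by AlphaLISA bead assay after 16 h compound exposure of THP-1 cells; compounds (final up to 57.5 uM) added 1 h before LPS (250 ng/mL) and ATP (1.25 mM) stimulation; lower signal means less secretion.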
Active calls of the source: *; ? = inconclusive; . = not tested or not shown; [ ] = another dose, or the depositor's remark. Compounds with a hit are over-represented: about 19% of the library has one in this group of screens. Unless noted, calls come from the whole dose curve; as a rule, active = well fitted curve in the direction sought with a large enough effect; inconclusive = small, poorly fitted or top-dose-only effect, or another doubt; inactive = no such curve, though single readings can be large; an effect the other way counts as inactive or inconclusive. % is set by controls: 0 for no effect and ±100 for the full control effect.

SMILES | ELG1 DNA repair | TDP1 cell noCPT | Giardia kill | TDP1 cell CPT | TDP1 inh | IL1B secr inh
COc1cccc(/C=N/NC(=O)c2ccc(N3CCCC3=O)cc2)c1 | 2% | 23µM* | 9 | ? | . | -29
COc1cc(C(=O)c2cc3c(cc2C)OCO3)cc(OC)c1OC | . | 0.023µM* | . | 0.023µM* | . | 79
CCCCCCc1cc2cc(-c3nnc(-c4cc(OC)c(OC)c(OC)c4)o3)c(=O)oc2cc1O | ? | 23µM* | -4 | ? | 5% | 40
NC(=S)NN=Cc1nccc2c(C(F)(F)F)cccc12 | . | 0.73µM* | . | 0.52µM* | . | 127
COc1cccc(NC(=O)CSc2nc(C)c(Cc3ccccc3)c(=O)[nH]2)c1 | . | ? | . | ? | 5% | .
CN(C)c1ccc(CNC(=O)C2CCCN(S(=O)(=O)c3ccc4c(ccn4C)c3)C2)cc1 (stereo not given) | . | 21µM* | . | 16µM* | 4% | .
COc1ccc(-n2nc([N+](=O)[O-])c(=NCc3ccco3)n2O)cc1 | ? | -24% | -5 | 7% | -8% | 1
OC1c2cc(Br)ccc2N=C2CCCCCN21 (stereo not given) | . | 16µM* | . | ? | . | 28
OC1(c2cccnc2)CCN(Cc2ccc3c(c2)CN(Cc2cccc(F)c2F)CCO3)CC1 | . | ? | . | 0%[9.04 µM] | . | .
NC(=O)c1ccccc1NC(=O)Nc1cccc2ccccc12 | ? | 4.6µM* | -6 | 1.6µM* | -5% | -11
O=C(CN1CC(=O)Oc2ccccc21)OCC(=O)c1ccc(F)cc1 | ? | ? | 3 | ? | ? | 47
CC(Sc1nnc(C2CC2)n1C1CC1)C(=O)c1ccc(Br)cc1 (stereo not given) | 1% | ? | 11 | ? | 0% | -17
Cc1ccc(NC(=O)c2oc3ccccc3c2NC(=O)Cc2ccccc2)cc1 | . | ? | . | 16µM* | 1% | .
O=C(N/N=C\c1ccc([N+](=O)[O-])o1)c1ccc(O)cc1 | . | . | . | . | -6%[56.1 µM] | .
Cc1c(-c2ccccc2)n(O)c(-c2ccc(N(C)C)cc2)[n+]1[O-] | . | ? | . | -3% | . | -5
Cc1ccc2c(c1)NC(c1cccnc1)=NC(c1ccc(F)cc1)=N2 | . | 5.8µM* | . | ? | 2% | .
Oc1ccc(Nc2nc(-c3ccc(O)cc3)cs2)cc1 | ? | 5µM* | -10 | 11µM* | 13% | ?
Cc1cccc(C)c1NC(=O)COc1ccc2c(C)c(Cc3ccccc3)c(=O)oc2c1C | 7% | ? | 4 | 16µM* | 3% | 27
N/C(Cc1cccc2ccccc12)=N\OC(=O)c1ccc2c(c1)OCO2 | 3% | 21µM* | 5 | 16µM* | 0% | 16
O=C(NC[C@@H]1CCCN2CCCC[C@H]12)c1cnn(-c2nccc(-c3cc4ccccc4o3)n2)c1C1CC1 | . | -8% | . | -3%[9.04 µM] | . | .
CC(C)c1ccc(NC(=O)c2cc(S(=O)(=O)NCCc3ccccc3)ccc2F)cc1 | . | 10µM* | . | 15µM* | 3% | .
Cc1cc(Br)cn2c(Cc3cccc(F)c3)c(-c3ccc(Cl)cc3)nc12 | . | ? | . | ? | . | 48
COc1ccc(C/C(C)=N/NC(=S)Nc2ccc(C)c(C)c2)cc1 | ? | 16µM* | 16 | 16µM* | 3% | 11
